According to PubChem BioAssay:
Calls of active or inactive are those of the source.

Assays:
[1] = small molecules captured by biotinylated probe aFSTL3 – biochemical, small-molecule microarray, fluorescence 635/667, stem cell growth factor project, primary screen (AID 1064); conditions: higher = more signal;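 note: measures binding of the biotinylated anti-FSTL3 antibody to printed compounds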
[2] = binders from COS7 lysate, DM2A8 probe, primary screen, torsin A project, cell lysate, small-molecule microarray, fluorescence 635/667 (AID 1065); conditions: higher = more signal, COS7 lysate expressing mutant human TOR1A
[3] = small molecules captured by biotinylated probe aFGF2 – biochemical, small-molecule microarray, fluorescence 635/667, stem cell growth factor project, primary screen (AID 1067); conditions: higher = more signal;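 note: measures binding of biotinylated aFGF2 protein to printed compounds on slides; z-score merges feature fluorescence and signal-to-noise across triplicate slides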
[4] = small molecules captured by biotinylated probe aFGF10 – biochemical, small-molecule microarray, fluorescence 635/667, stem cell growth factor project, primary screen (AID 1071); conditions: higher = more signal;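 note: score merges 667 nm spot intensity and signal to noise from triplicate slides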
[5] = target: Neurogenic locus notch homolog protein 2 (Homo sapiens) (UniProt Q04721); experiment: small molecules binding Notch2 protein – biochemical, small-molecule microarray, 635 nm fluorescence, stem cell growth factors, primary screen (AID 1073); conditions: higher = more signal
Chain of Neurogenic locus notch homolog protein 2 (Homo sapiens) (Q04721 whole entry, looked up, canonical isoform): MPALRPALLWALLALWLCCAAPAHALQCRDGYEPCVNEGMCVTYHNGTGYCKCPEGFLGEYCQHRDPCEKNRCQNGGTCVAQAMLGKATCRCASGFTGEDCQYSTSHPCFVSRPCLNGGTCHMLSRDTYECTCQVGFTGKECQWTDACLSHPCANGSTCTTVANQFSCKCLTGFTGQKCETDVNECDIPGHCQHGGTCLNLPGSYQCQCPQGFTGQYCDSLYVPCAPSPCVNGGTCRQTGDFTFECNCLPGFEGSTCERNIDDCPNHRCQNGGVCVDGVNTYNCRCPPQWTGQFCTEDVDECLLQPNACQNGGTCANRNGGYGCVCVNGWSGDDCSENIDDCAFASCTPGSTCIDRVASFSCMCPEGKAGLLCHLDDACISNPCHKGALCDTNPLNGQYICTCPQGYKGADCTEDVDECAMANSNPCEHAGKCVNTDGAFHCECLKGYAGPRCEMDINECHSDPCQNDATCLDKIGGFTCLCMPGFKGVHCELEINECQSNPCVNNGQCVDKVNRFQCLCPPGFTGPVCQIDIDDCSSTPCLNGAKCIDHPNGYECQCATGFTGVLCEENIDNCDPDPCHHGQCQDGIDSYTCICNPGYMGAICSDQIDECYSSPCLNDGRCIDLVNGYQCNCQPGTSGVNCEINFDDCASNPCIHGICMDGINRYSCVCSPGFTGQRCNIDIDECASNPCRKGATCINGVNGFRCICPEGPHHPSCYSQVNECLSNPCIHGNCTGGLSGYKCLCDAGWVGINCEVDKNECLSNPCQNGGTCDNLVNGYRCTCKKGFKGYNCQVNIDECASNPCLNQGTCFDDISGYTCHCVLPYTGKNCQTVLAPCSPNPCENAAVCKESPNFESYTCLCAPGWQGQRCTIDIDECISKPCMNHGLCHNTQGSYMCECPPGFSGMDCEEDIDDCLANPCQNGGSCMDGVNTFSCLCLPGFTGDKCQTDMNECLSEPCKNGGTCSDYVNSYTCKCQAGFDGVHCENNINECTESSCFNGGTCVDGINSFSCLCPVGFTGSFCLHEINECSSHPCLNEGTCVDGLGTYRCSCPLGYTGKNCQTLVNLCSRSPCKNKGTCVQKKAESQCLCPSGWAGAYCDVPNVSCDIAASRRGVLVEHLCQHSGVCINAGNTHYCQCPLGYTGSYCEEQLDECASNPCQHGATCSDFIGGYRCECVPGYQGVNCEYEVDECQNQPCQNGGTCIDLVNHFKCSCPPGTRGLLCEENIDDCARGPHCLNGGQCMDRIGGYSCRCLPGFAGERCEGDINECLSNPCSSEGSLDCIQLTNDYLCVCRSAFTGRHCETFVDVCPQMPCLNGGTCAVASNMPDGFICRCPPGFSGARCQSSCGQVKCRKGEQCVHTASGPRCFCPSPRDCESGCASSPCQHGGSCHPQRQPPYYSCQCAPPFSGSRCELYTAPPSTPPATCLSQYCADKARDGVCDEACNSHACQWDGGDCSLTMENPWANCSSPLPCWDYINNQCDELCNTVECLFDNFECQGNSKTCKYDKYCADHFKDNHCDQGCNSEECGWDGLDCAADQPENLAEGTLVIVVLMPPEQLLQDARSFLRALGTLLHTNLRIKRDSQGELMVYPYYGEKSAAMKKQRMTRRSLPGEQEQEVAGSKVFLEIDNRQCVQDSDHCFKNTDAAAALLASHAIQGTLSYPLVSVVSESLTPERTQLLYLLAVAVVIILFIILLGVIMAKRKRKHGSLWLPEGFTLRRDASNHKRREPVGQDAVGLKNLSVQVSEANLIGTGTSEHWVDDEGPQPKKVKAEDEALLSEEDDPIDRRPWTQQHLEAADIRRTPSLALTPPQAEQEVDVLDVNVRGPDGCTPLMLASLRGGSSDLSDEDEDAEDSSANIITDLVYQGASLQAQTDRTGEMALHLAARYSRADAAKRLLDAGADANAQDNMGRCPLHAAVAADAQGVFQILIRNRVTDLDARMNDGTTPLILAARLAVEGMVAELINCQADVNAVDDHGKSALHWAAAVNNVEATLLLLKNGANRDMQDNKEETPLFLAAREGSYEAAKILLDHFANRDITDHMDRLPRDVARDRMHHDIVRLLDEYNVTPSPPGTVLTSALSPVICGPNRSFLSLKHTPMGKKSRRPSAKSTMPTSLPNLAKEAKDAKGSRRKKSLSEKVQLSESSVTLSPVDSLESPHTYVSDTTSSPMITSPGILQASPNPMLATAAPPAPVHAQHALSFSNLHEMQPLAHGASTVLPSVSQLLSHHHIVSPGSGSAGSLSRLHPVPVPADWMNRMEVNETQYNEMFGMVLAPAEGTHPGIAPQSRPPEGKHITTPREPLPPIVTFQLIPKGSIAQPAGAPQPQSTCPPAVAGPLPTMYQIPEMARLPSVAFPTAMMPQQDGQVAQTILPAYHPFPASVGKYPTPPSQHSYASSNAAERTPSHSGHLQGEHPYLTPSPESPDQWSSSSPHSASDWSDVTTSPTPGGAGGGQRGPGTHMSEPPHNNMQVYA

[6] = target: Pro-neuregulin-1, membrane-bound isoform (Homo sapiens) (UniProt Q02297); experiment: small molecules binding neuregulin-1 protein – biochemical, small-molecule microarray, fluorescence 635/667, psychiatric disease protein project, primary screen (AID 1075); conditions: NRG1 binding, 635 nm fluorescence, higher = more signal;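 note: score combines 667 nm spot fluorescence with signal to noise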
Chain of Pro-neuregulin-1, membrane-bound isoform (Homo sapiens) (Q02297 whole entry, looked up, the tested form may be a part, canonical isoform): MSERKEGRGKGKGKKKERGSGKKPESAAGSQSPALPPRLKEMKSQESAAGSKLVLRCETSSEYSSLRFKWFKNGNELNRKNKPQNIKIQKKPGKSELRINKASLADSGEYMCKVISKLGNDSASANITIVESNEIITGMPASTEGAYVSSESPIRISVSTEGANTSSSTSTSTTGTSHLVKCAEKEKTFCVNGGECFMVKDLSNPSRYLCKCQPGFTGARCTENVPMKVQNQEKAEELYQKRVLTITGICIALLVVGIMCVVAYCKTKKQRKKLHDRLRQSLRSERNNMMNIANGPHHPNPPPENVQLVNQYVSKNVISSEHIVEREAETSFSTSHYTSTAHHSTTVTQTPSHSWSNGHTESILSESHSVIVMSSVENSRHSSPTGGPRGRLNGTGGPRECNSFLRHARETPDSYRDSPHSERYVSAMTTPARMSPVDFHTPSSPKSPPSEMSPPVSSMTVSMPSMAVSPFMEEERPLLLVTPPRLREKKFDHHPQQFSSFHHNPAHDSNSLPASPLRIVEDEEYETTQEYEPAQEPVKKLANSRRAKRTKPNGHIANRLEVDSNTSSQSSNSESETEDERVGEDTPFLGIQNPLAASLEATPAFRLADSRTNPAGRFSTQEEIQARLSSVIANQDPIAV

[7] = test system: Neuregulin-1 EGF-like domain; experiment: small molecules binding NRG1 EGF domain – biochemical, small-molecule microarray, 635 nm fluorescence, primary screen (AID 1081); conditions: higher = more signal;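 note: binding of the protein to compounds printed on small-molecule microarray slides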
[8] = FRG1 expression reporter modulators in myotubes – cell-based, C2C12 myotubes, firefly/Renilla luciferase, luminescence, FRG1 inhibition for FSHD, primary screen (AID 1084); conditions: FRG1 promoter luciferase, higher = more signal, called active from +8 up or from −8 down
[9] = small molecules captured by biotinylated probe aFST – biochemical, small-molecule microarray, fluorescence 635/667, stem cell growth factor project, primary screen (AID 1086); conditions: higher = more signal;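 note: score merges 667 nm fluorescence with signal-to-noise of each printed compound spot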
[10] = binders of probe aHhip on microarray, primary screen, stem cell growth factor project, biochemical, small-molecule microarray, fluorescence 635/667 (AID 1087); conditions: higher = more signal;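 note: score merges spot fluorescence at 667nm with spot signal to noise ratio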

Row | Compound | composite z-score [1] | composite z-score [2] | composite z-score [3] | composite z-score [4] | composite z-score [5] | composite z-score [6] | composite z-score [7] | z-score [8] | composite z-score [9] | composite z-score [10]
1 | C[C@@H](OCc1ccccc1)C1NC(=O)[C@@]23C(=O)N[C@@H](Cc4ccccc4)C2[C@H](C)[C@@]2(C)O[C@H]2C3/C=C/C/C=C\CNC(=O)CNC1=O (stereo not given in full) | -0.231 | 0.667 | -0.132 | 0.25 | -1.08 | -0.366 | -0.002 | -0.0275 (inactive) | -0.294 | -0.134
2 | COCCOC(=O)N1C(=O)[C@@]2(c3cc(C#Cc4ccc(OC)cc4)ccc31)[C@H](C(=O)N1CCCCCCC1)[C@H]1C(=O)O[C@H](c3ccccc3)[C@H](c3ccccc3)N1[C@@H]2c1ccc(O)cc1 | 2.75 | 0.294 | 0.125 | 0.479 | 0.565 | 0.114 | 1.13 | 1.09 (inactive) | 2.06 | 0.615
3 | Cc1ccc(C(C)CC(O)C2C=CC3C(=O)N(c4ccccc4)C(=O)C3N2Nc2ccc(C(C)C)cc2)o1 (stereo not given) | 1.15 | 1.05 | 0.102 | 0.712 | 1.58 | 1.93 | 0.765 | 0.543 (inactive) | 0.992 | -0.0772
4 | O=C(NC1CC1)[C@@H]1c2ccccc2C(=O)N(Cc2ccccc2)[C@H]1c1ccc(CO)cc1 | 0.176 | -0.301 | -0.0606 | 0.207 | -0.454 | 1.4 | 1.4 | -2.71 (inactive) | 0.646 | -0.493
5 | Cc1ccc(S[C@]2(C(=O)NC(C)C)CC(=O)N(C3Cc4ccccc4C3)[C@@H]2c2ccc(CO)cc2I)cc1 | 0.125 | -0.869 | -0.216 | -0.667 | -0.853 | 1.06 | 0.381 | -1.85 (inactive) | -0.654 | -0.858
6 | O=C(O)[C@H]1C[C@H]2C(=O)N3CCC[C@H]3C(=O)N2[C@H]1c1cccc(OCCO)c1 | 0.376 | 0.812 | -0.0985 | 0.178 | -0.237 | 0.337 | 1.25 | 6.19 (inactive) | -0.0791 | 0.176
7 | COc1ccc(C(O)C2C=CC3C(=O)N(c4ccccc4)C(=O)C3N2Nc2ccccc2)cc1OCc1ccccc1 (stereo not given) | 0.12 | 0.748 | 0.206 | 1.1 | 1.51 | 1.48 | 1.15 | 0.0678 (inactive) | 1.64 | 0.0515
8 | COC1(C)CN(Cc2ccccc2Br)[C@H](/C=C/c2ccccc2)[C@H](Cc2ccccc2)O1 (stereo not given in full) | -0.366 | 0.115 | -0.194 | -0.0452 | -0.669 | -0.435 | -0.426 | -0.916 (inactive) | -0.317 | 0.0373
9 | O=C1C[C@@](C(=O)NCC(F)(F)F)(c2ccc([N+](=O)[O-])cc2)[C@@H](c2ccc(CO)cc2)N1C1CCCCC1 | 0.99 | 1.2 | 0.0216 | 0.606 | 0.303 | 1.24 | 1.37 | 0.265 (inactive) | 0.243 | 0.554
10 | CCOC(=O)C1=CC[C@@H](c2ccccc2C(F)(F)F)N(S(=O)(=O)c2ccc(C)cc2)C1 | 0.811 | 1.54 | 0.313 | 1.1 | 1.67 | 1.79 | 1.28 | -3.59 (inactive) | 0.997 | -0.0439
11 | COC(=O)[C@@]1(Cc2ccc(F)cc2)[C@H]2c3cc(C(=O)N4CCCC4)n(CCc4c[nH]c5ccc(OC)cc45)c3C[C@H]2CN1C(=O)c1ccccc1 | 1.66 | -0.619 | 0.803 | 1.3 | 1.58 | 1.46 | 1.19 | 1.61 (inactive) | 2.02 | 0.413
12 | C=CCNC(=O)[C@@H]1[C@H]2C(=O)O[C@H](c3ccccc3)[C@H](c3ccccc3)N2[C@H](c2ccccc2OCCO)[C@@]12C(=O)N(C(=O)OCCOC)c1ccc(C#CC3=CCCCC3)cc12 | -0.0809 | 0.683 | 0.0496 | 0.586 | -0.0189 | 0.457 | 1.2 | -1.11 (inactive) | 0.206 | -0.178
13 | COC(=O)C1(Cc2ccccc2)C=C2C(=C(c3ccccc3)C(=O)C2C)CN1 (stereo not given) | 2.22 | 0.0069 | 0.731 | 1.21 | 1.19 | 1.45 | 1.01 | 0.943 (inactive) | 1.87 | 2.63
14 | CN(C)CCCNC(=O)[C@@H]1c2ccccc2C(=O)N(CC23CC4CC(CC(C4)C2)C3)[C@H]1c1ccc(CO)cc1 | -0.782 | 1.13 | 0.0878 | 0.837 | 1.28 | 1.15 | 1.39 | -1.92 (inactive) | 0.445 | -0.128
15 | CC=CC(O)C1C=CC2C(=O)N(C)C(=O)C2N1Nc1ccc([N+](=O)[O-])cc1[N+](=O)[O-] (stereo not given) | 0.028 | -0.183 | -0.185 | -0.0156 | -0.346 | 1.2 | 1.29 | 0.639 (inactive) | -0.441 | 0.312
16 | CC(C)C[C@@H]1NC(=O)[C@H]2C[C@@H](C(=O)NCCCCCC[N+](C)(C)C)[C@@H](c3cccc(OCCO)c3)N2C1=O | -0.183 | 0.121 | -0.152 | -0.214 | -0.356 | -0.0252 | 1.34 | 4.18 (inactive) | -0.601 | -0.134

Row | Compound | composite z-score [1] | composite z-score [2] | composite z-score [3] | composite z-score [4] | composite z-score [5] | composite z-score [6] | composite z-score [7] | z-score [8] | composite z-score [9] | composite z-score [10]
17 | COCCOC(=O)N1C(=O)[C@@]2(c3cc(C#Cc4ccc(OC)cc4)ccc31)[C@H](C(=O)NC[C@H](O)c1ccccc1)[C@H]1C(=O)O[C@H](c3ccccc3)[C@H](c3ccccc3)N1[C@@H]2c1ccc(O)cc1 | -0.179 | 0.504 | 0.0086 | 0.589 | 1.37 | 0.566 | 1.23 | 0.427 (inactive) | 0.57 | 0.012
18 | CC(C)(C)OC(=O)CC[C@]1(C(=O)N2CCOCC2)N=C(c2ccc(OCCCO)cc2)O[C@H]1c1ccccc1 | -0.209 | 0.177 | -0.0601 | 0.724 | 0.819 | 0.526 | 0.548 | -2.64 (inactive) | 0.534 | 0.0695
19 | Cc1ccc(S[C@]2(C(=O)NCC(C)C)CC(=O)N(Cc3ccccc3Cl)[C@@H]2c2ccc(CO)cc2I)cc1 | 0.699 | 1.65 | -0.0818 | 0.452 | -1.11 | 1.54 | 1.36 | -1.45 (inactive) | -0.414 | -0.0645
20 | COCCOC(=O)N1C(=O)[C@@]2(c3cc(C#CC4(O)CCCCCC4)ccc31)[C@H](c1ccccc1OCCO)N1[C@H](c3ccccc3)[C@H](c3ccccc3)OC(=O)[C@H]1[C@@H]2C(N)=O | -0.452 | 0.447 | 0.0038 | 0.498 | 1.35 | 0.102 | 1.16 | -1.17 (inactive) | 0.489 | -0.0672
21 | NC(=O)NCC#Cc1ccc2c(c1)[C@]1(C(=O)N2)[C@H](C(=O)O)[C@H]2C(=O)O[C@H](c3ccccc3)[C@H](c3ccccc3)N2[C@@H]1c1ccccc1OCCO | 0.991 | 0.396 | -0.0749 | 0.776 | 0.231 | 1.99 | 1.01 | -0.765 (inactive) | 0.734 | 0.291
22 | CC(C)CN1C(=O)[C@@]2(Cc3ccccc31)c1ccccc1C(=O)N(Cc1ccccc1C(F)(F)F)[C@H]2c1ccc(CO)cc1 | 0.0106 | -0.0077 | -0.167 | 0.2 | -0.202 | -0.84 | -1.12 | -1.04 (inactive) | 0.0594 | -0.374
23 | COc1cc2c(cc1O)C(C)N(Cc1cc3c(cc1Br)OCO3)CC2 (stereo not given) | 0.731 | -0.192 | -0.0951 | 0.0663 | 0.511 | 0.53 | 1.5 | 0.0288 (inactive) | -0.175 | 0.0749
24 | NC(=O)NCC#Cc1ccc2c(c1)[C@]1(C(=O)N2)[C@H](c2ccc(O)cc2)N2[C@H](c3ccccc3)[C@H](c3ccccc3)OC(=O)[C@H]2[C@@H]1C(=O)Nc1nc2ccccc2s1 | 0.289 | 0.21 | -0.0222 | 0.478 | 0.768 | 0.434 | 0.633 | 0.63 (inactive) | 0.185 | 0.0881
25 | C=C(C(=O)CC[C@H](OC(C)=O)c1cccc(OCCO)c1)C(C)C | 0.125 | -0.152 | -0.189 | -0.582 | -0.739 | 0.007 | -0.526 | 0.422 (inactive) | -0.675 | -0.0994
26 | COCCOC(=O)N1C(=O)[C@@]2(c3cc(C#CC4(O)CCCCCC4)ccc31)[C@H](C(N)=O)[C@H]1C(=O)O[C@H](c3ccccc3)[C@H](c3ccccc3)N1[C@@H]2c1ccc(O)cc1 | -0.353 | 0.516 | -0.0494 | 0.544 | 0.618 | 0.446 | 1.28 | 0.116 (inactive) | 0.33 | 0.192
27 | C[C@]12C(=O)N(CCCCCCO)[C@@H]3C(=O)N(c4ccc(Cl)cc4)CC=CC31O[C@@H]1/C=C\CCCOC(=O)C12 (stereo not given in full) | 0.299 | -0.268 | -0.121 | -0.387 | -1.02 | 0.0955 | 1.2 | -0.621 (inactive) | -0.21 | -0.132
28 | CN(C)CCCCNC(=O)[C@H]1C[C@H]2C(=O)N[C@@H](CCCCN(C)C)C(=O)N2[C@H]1c1cccc(OCCO)c1 | -0.852 | 1.25 | 0.0025 | 1.02 | 0.591 | 0.839 | 1.32 | -0.275 (inactive) | 0.402 | -0.381
29 | COc1c(C)cc(-c2cc3c(c(Cc4ccccc4)n2)[Si](C(C)C)(C(C)C)OC3)cc1C | -0.148 | 0.0413 | -0.0448 | -0.108 | 0.64 | -0.0762 | -0.588 | 0.184 (inactive) | 0.335 | -0.0994
30 | COCCCNC(=O)[C@]1(CCC(=O)OC(C)(C)C)N=C(c2ccc(OCCCO)cc2)O[C@@H]1c1ccccc1 | 1.19 | 0.389 | 0.0629 | 0.578 | 0.819 | 1.96 | 1.28 | 0.977 (inactive) | 0.888 | 0.591
31 | C=C(/C(=C/C[C@@H](OC(=O)c1ccncc1)c1ccc(OCCO)cc1)c1cc(C(=O)OC)ccc1OC)C(C)C | -0.445 | 1.24 | -0.139 | 0.93 | 0.833 | 0.679 | 1.13 | 0.317 (inactive) | 0.0136 | -0.399
32 | C=CC[C@]12N=C(c3ccc(OCCCO)cc3)O[C@H]1c1ccccc1N(C)C2=O | 1.21 | 0.541 | 0.0563 | 0.21 | 0.0523 | 1.3 | 1.22 | -1.14 (inactive) | 0.896 | 0.214
